# Source: PubChem BioAssay (NCATS)
# Records with an inconclusive call do not appear. Activity calls are given as the source filed them. Calls follow the shape of the full dose curve.
# Assay: Primary qHTS to identify inhibitors of SARS-CoV-2 cell entry (AID 1645846); also: nearly all actives have a fitted effect of over 45% in size
# Conditions: SARS-CoV-2 pseudovirus cell entry assay, luminescence; activity change, negative = inhibition: at 57.1 µM (top of the series) unless noted
# Summary of the method: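 HEK293 cells stably expressing human ACE2, pre-treated 1 h with compound, then infected with MLV particles pseudotyped with Wuhan-Hu-1 spike (C-terminal 19-aa truncation). Luciferase luminescence after 48 h at 37 °C, normalised to spike PP and bald PP.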
# Potency is read from the fitted curve at half-maximal effect.
Compound,"activity change, negative = inhibition",Potency
Cc1c(NC(=O)c2cc(C(N)=O)nc3cc(F)ccc23)c(C(F)(F)F)nn1Cc1ccc(C(C)(C)C)cc1,-95.1%,
Nc1nc2c(c(=O)[nH]1)N1CN(c3ccc(C(=O)N[C@@H](CCC(=O)O)C(=O)O)cc3)CC1CN2 (stereo not given in full),-83.8%,
COc1cc(N2CCN(C(C)=O)CC2)ccc1Nc1ncc(Cl)c(Nc2ccc(N3CCN(C(C)=O)CC3)cc2OC)n1,-12.2%,
COC1=C(OC)C(=O)C(C/C=C(\C)CC/C=C(\C)CC/C=C(\C)CC/C=C(/C)CC/C=C(\C)CC/C=C(\C)CC/C=C(\C)CC/C=C(\C)CC/C=C(\C)CCC=C(C)C)=C(C)C1=O,-14.5%,
CC(C)c1c(-c2ccccc2)nc2c(C#N)c[nH]n2c1=O,,inactive
O=C(NCc1ccc(S(=O)(=O)c2cccc(C(F)(F)F)c2)cc1)c1cnc2[nH]ncc2c1,-97.3%,
O=C(/C=C/c1cccnc1)NCCCCC1CCN(C(=O)c2ccccc2)CC1,-96.7%,
Cc1c(NC(=O)c2cc(C(N)=O)nc3cc(F)ccc23)c(C(F)(F)F)nn1Cc1ccc(C#N)cc1,-65.9%,
CCCCN(CCCC)C(=O)CN1C[C@H](c2ccc3c(c2)OCO3)[C@@H](C(=O)O)[C@@H]1c1ccc(OC)cc1,-74.4%,
Nc1ccc(/C=C/C(=O)NCc2cc3cc(-c4ccc(C(=O)N5CCC(F)(F)CC5)cc4)cc(-c4ccc(F)cc4)c3o2)cn1,-96.3%,
Cc1ccc(S(=O)(=O)Nc2cc(-c3ccc(C#N)s3)ccc2C)cc1,-92%,
CCOC(=O)CCNc1cc(N2CCc3ccccc3CC2)nc(-c2ccccn2)n1,-97.3%,
CC[C@@H](C)Nc1cc(C(=O)NC2CC3CCC(C2)N3c2ccc(C(=O)C3CC3)cn2)c(C)cc1C(N)=O (stereo not given in full),,1 µM (active)
Cc1ccc([N+](=O)[O-])cc1S(=O)(=O)N(C)/N=C/c1cnc2ccc(Br)cn12,-94.8%,

# Assay: VSVG counterscreen qHTS to identify inhibitors of SARS-CoV-2 cell entry (AID 1645847); also: nearly all actives have a fitted effect of over 65% in size
# Conditions: VSV-G pseudotyped particle entry, luciferase; series mostly up to 57.2 µM
# Summary of the method: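 HEK293-ACE2 cells (Expi293F, human ACE2) pretreated 1 h with compound, then infected with MLV-based VSV-G pseudotyped particles for 48 h at 37 C; luciferase luminescence normalized to VSV-G PP and bald PP wells.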
row,Compound,Potency
1,CS(=O)(=O)N1CCC(NC(=O)c2[nH]ncc2NC(=O)c2c(Cl)cccc2Cl)CC1,0.0961 µM (active)
2,O=C(Nc1ccnc(NC(=O)C2CC2)c1)c1c(Cl)cccc1Cl,2.71 µM (active)
3,O=C(CCCCCCC(=O)N/N=C/c1ccc(N(c2ccccc2)c2ccccc2)cc1)NO,7.84 µM (active)
4,CC(C)OC(=O)[C@H](C)N[P@](=O)(OC[C@H]1O[C@@H](n2ccc(=O)[nH]c2=O)[C@](C)(F)[C@@H]1O)Oc1ccccc1,30.4 µM (active)
5,CCNCCS(=O)(=O)NC[C@@]1(c2ccccc2)SC(NC(=O)C(C)(C)C)=NN1C(=O)C(C)(C)C,0.0541 µM (active)
6,Nc1nc2c(c(=O)[nH]1)N1CN(c3ccc(C(=O)N[C@@H](CCC(=O)O)C(=O)O)cc3)CC1CN2 (stereo not given in full),3.41 µM (active)
